Test systems include HCT-15 colon; HT29 colon; SNB-75 CNS; SNB-19 CNS; U251 CNS; PC-3 prostate; SK-MEL-5 melanoma; UACC-62 melanoma; LOX IMVI melanoma; SK-MEL-28 melanoma.
Common to all, as to assay: NCI-60 one-dose screen, 48 h (100 = growth as untreated, 0 = no growth, -100 = all killed)
Holding throughout (details): 10 µM unless noted

Data on 16 compounds can be found in PubChem BioAssay (NCI).

The structures appear in SMILES notation. Several values for one entry are separate records, joined by “and”; a condition that tells them apart may be missing. Equal values may be shown once. About 83,000 compounds went through this panel and 20% of them were active in at least one assay; those are over-represented in the sample as a whole.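 48-hour exposure, single concentration, 96-well plates; percent growth endpoint where 0 means no net growth. Active: below 10.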 Activity calls are given as the source filed them.

Take `OCc1ccccc1F`: the growth was 15% (inactive) in the assay on HCT-15 colon; 31.3% (inactive) in the assay on HT29 colon; 126% (inactive) in the assay on SNB-75 CNS; 103% (inactive) in the assay on SNB-19 CNS; 80.5% (inactive) in the assay on U251 CNS; 71.9% (inactive) in the assay with PC-3 prostate. In addition, the growth is 95.7% (inactive) with SK-MEL-5 melanoma, 84% (inactive) in the assay on UACC-62 melanoma, 75.8% (inactive) in the assay on LOX IMVI melanoma and 103% (inactive) with SK-MEL-28 melanoma.

As to `O=C(NC(=O)c1ccc(F)c(Cl)c1)NC1CC1`, the growth in the assay with HCT-15 colon is 86.5% (inactive) and 74.6% (inactive); with HT29 colon it was 96.4% (inactive) and 94.5% (inactive); in the assay with SNB-75 CNS it was 105% (inactive) and 122% (inactive); in the assay with SNB-19 CNS, 104% (inactive); in the assay with U251 CNS it was 104% (inactive); in the assay on PC-3 prostate, 98.6% (inactive) and 87.5% (inactive). The growth in the assay with SK-MEL-5 melanoma is 88% (inactive); in the assay on UACC-62 melanoma, 99.8% (inactive) and 96.6% (inactive); with LOX IMVI melanoma it was 98.6% (inactive); with SK-MEL-28 melanoma, 111% (inactive) and 107% (inactive).

Consider `OCCSc1ccc(Cl)cc1`, for which the growth is 104% (inactive) and 102% (inactive) in the assay on HCT-15 colon; 104% (inactive) and 88.1% (inactive) with HT29 colon; 96.7% (inactive) and 83% (inactive) with SNB-75 CNS; 118% (inactive) and 94.6% (inactive) in the assay on SNB-19 CNS; 102% (inactive) and 96.6% (inactive) in the assay with U251 CNS; 101% (inactive) and 81.5% (inactive) with PC-3 prostate. Further, the growth in the assay with SK-MEL-5 melanoma was 108% (inactive) and 98.3% (inactive); in the assay on UACC-62 melanoma, 110% (inactive) and 98.1% (inactive); in the assay on LOX IMVI melanoma, 98.4% (inactive) and 101% (inactive); with SK-MEL-28 melanoma, 121% (inactive) and 93.3% (inactive).

Consider `CC(C)(C)OC(=O)NCCc1ccc(N)cc1`, for which the growth with HCT-15 colon is 111% (inactive); in the assay on HT29 colon, 95.6% (inactive); in the assay with SNB-75 CNS, 87.6% (inactive); in the assay on SNB-19 CNS it was 104% (inactive); in the assay with U251 CNS, 103% (inactive); with PC-3 prostate it was 89.5% (inactive). Besides, the growth in the assay with SK-MEL-5 melanoma is 99.2% (inactive); with UACC-62 melanoma it was 100% (inactive); in the assay with LOX IMVI melanoma it was 106% (inactive); with SK-MEL-28 melanoma, 112% (inactive).

With `COc1cc2c(cc1O)C(=O)CCCC2`, the growth with HCT-15 colon was 95.3% (inactive); in the assay on HT29 colon, 97.2% (inactive); in the assay on SNB-75 CNS, 89.3% (inactive); in the assay on SNB-19 CNS it was 101% (inactive); in the assay with U251 CNS, 96.8% (inactive); with PC-3 prostate it was 87.6% (inactive). The growth in the assay on SK-MEL-5 melanoma was 102% (inactive); in the assay with UACC-62 melanoma, 106% (inactive); in the assay on LOX IMVI melanoma, 90.8% (inactive); in the assay on SK-MEL-28 melanoma it was 111% (inactive).

Consider `CN(C)c1ccc(C(=N)c2ccc(N(C)C)cc2)cc1`, for which the growth in the assay on HCT-15 colon is 23.5% (inactive) and 20.9% (inactive); in the assay on HT29 colon it was 2.09% (active) and 4.13% (active); in the assay with SNB-75 CNS, -30.8% (active) and 8.36% (active); in the assay on SNB-19 CNS, 41.1% (inactive) and 38.3% (inactive); with U251 CNS, 16.6% (inactive) and 17.1% (inactive); in the assay on PC-3 prostate, 66% (inactive) and 47.3% (inactive). The growth is 7.19% (active) and 22.7% (inactive) in the assay with SK-MEL-5 melanoma; 31.4% (inactive) and 31.8% (inactive) with UACC-62 melanoma; 28.9% (inactive) and 33.9% (inactive) in the assay with LOX IMVI melanoma; 44% (inactive) and 36% (inactive) in the assay on SK-MEL-28 melanoma.

`CCNCc1ccccc1`: the growth was 112% (inactive) in the assay with HCT-15 colon; 98.8% (inactive) in the assay with HT29 colon; 102% (inactive) in the assay on SNB-75 CNS; 109% (inactive) with SNB-19 CNS; 101% (inactive) in the assay with U251 CNS; 103% (inactive) in the assay with PC-3 prostate. For the same compound, the growth in the assay with SK-MEL-5 melanoma is 108% (inactive); with UACC-62 melanoma, 100% (inactive); in the assay with LOX IMVI melanoma, 97.8% (inactive); with SK-MEL-28 melanoma, 96.9% (inactive).

For `CCn1c2ccc(N(C)C)cc2c2cc(N(C)C)ccc21`, the growth in the assay with HCT-15 colon was 112% (inactive); with HT29 colon it was 78.9% (inactive); in the assay on SNB-75 CNS, 99.3% (inactive); in the assay on SNB-19 CNS, 102% (inactive); with U251 CNS, 93.9% (inactive); with PC-3 prostate, 72.9% (inactive). In addition, the growth in the assay on SK-MEL-5 melanoma was 97.6% (inactive); in the assay with UACC-62 melanoma, 91.9% (inactive); with LOX IMVI melanoma it was 96.8% (inactive); with SK-MEL-28 melanoma, 98.9% (inactive).

Consider `C(=N\OCCc1ccccc1)/c1ccccn1`, for which the growth is 95% (inactive) and 104% (inactive) with HCT-15 colon; 112% (inactive) and 97.7% (inactive) in the assay on HT29 colon; 117% (inactive) and 86.2% (inactive) with SNB-75 CNS; 108% (inactive) and 103% (inactive) in the assay on SNB-19 CNS; 103% (inactive) and 92.2% (inactive) in the assay on U251 CNS; 112% (inactive) and 104% (inactive) in the assay with PC-3 prostate. In addition, the growth with SK-MEL-5 melanoma is 113% (inactive) and 111% (inactive); with UACC-62 melanoma, 110% (inactive) and 107% (inactive); in the assay with LOX IMVI melanoma, 122% (inactive) and 101% (inactive); in the assay with SK-MEL-28 melanoma, 114% (inactive) and 112% (inactive).

`CC(=O)c1cccc(OC(=O)c2ccccc2)c1`: the growth in the assay on HCT-15 colon is 127% (inactive); with HT29 colon, 104% (inactive); in the assay with SNB-75 CNS, 101% (inactive); in the assay with SNB-19 CNS, 97.2% (inactive); with U251 CNS it was 103% (inactive); in the assay on PC-3 prostate, 90.9% (inactive). The growth in the assay with SK-MEL-5 melanoma was 108% (inactive); in the assay with UACC-62 melanoma it was 91.1% (inactive); with LOX IMVI melanoma it was 87.4% (inactive); in the assay on SK-MEL-28 melanoma, 92.1% (inactive).

For the compound `NC(=O)Cc1nc(O)cc(=O)[nH]1`, the growth in the assay on HCT-15 colon was 96.9% (inactive); with HT29 colon it was 93.2% (inactive); in the assay on SNB-75 CNS it was 88.1% (inactive); in the assay with SNB-19 CNS, 96.9% (inactive); with U251 CNS it was 89.4% (inactive); in the assay with PC-3 prostate, 76.2% (inactive). For the same compound, the growth with SK-MEL-5 melanoma was 104% (inactive); in the assay with UACC-62 melanoma, 98% (inactive); in the assay with LOX IMVI melanoma, 105% (inactive); in the assay with SK-MEL-28 melanoma, 113% (inactive).

For `COCCNC(C)=O`, the growth in the assay on HCT-15 colon was 100% (inactive); with HT29 colon, 108% (inactive); in the assay on SNB-75 CNS it was 99.2% (inactive); with SNB-19 CNS, 104% (inactive); in the assay with U251 CNS, 98.1% (inactive); with PC-3 prostate it was 101% (inactive). Besides, the growth was 96.7% (inactive) in the assay with SK-MEL-5 melanoma, 99.9% (inactive) in the assay with UACC-62 melanoma, 105% (inactive) with LOX IMVI melanoma and 112% (inactive) with SK-MEL-28 melanoma.

For `O=C(O)COc1ccccc1F`, the growth is 113% (inactive) with HCT-15 colon; 113% (inactive) in the assay on HT29 colon; 94.4% (inactive) with SNB-75 CNS; 107% (inactive) in the assay with SNB-19 CNS; 109% (inactive) in the assay on U251 CNS; 82.6% (inactive) in the assay with PC-3 prostate. Further, the growth in the assay on SK-MEL-5 melanoma was 95% (inactive); in the assay with UACC-62 melanoma, 101% (inactive); with SK-MEL-28 melanoma it was 112% (inactive).

Consider `O=C(N=C1C(=O)C2(CCCCC2)C2(N=C(c3ccccc3)OC2=O)C12CCCCC2)c1ccccc1` (configuration not stated), for which the growth is 62.3% (inactive) with HCT-15 colon; 51.5% (inactive) in the assay with HT29 colon; 85.2% (inactive) in the assay with SNB-75 CNS; 71.5% (inactive) in the assay on SNB-19 CNS; 59.6% (inactive) in the assay with U251 CNS; 42.8% (inactive) in the assay on PC-3 prostate. The growth with SK-MEL-5 melanoma was 64.6% (inactive); in the assay on UACC-62 melanoma, 58.6% (inactive); with SK-MEL-28 melanoma it was 84.5% (inactive).

With `O=C(O)c1c2c(nc3ccccc13)Cc1ccccc1-2`, the growth with HCT-15 colon was 103% (inactive); with HT29 colon, 109% (inactive) and 101% (inactive); with SNB-75 CNS, 99.6% (inactive) and 101% (inactive); in the assay on SNB-19 CNS, 108% (inactive) and 101% (inactive); in the assay on U251 CNS, 101% (inactive) and 103% (inactive); in the assay with PC-3 prostate, 99.2% (inactive) and 86% (inactive). Further, the growth in the assay on SK-MEL-5 melanoma was 110% (inactive) and 102% (inactive); with UACC-62 melanoma, 105% (inactive) and 92.9% (inactive); in the assay on SK-MEL-28 melanoma, 109% (inactive) and 98.4% (inactive).

As for `O=C(/C=C/C=C/c1ccc2c(c1)OCO2)N1CCCCC1`, the growth with HCT-15 colon is 101% (inactive) and 95.3% (inactive); in the assay with HT29 colon it was 99.5% (inactive) and 87.6% (inactive); in the assay on SNB-75 CNS, 112% (inactive) and 99.4% (inactive); in the assay on SNB-19 CNS, 97.2% (inactive) and 99.6% (inactive); with U251 CNS, 95.1% (inactive) and 102% (inactive); in the assay on PC-3 prostate, 97.7% (inactive) and 90% (inactive). The growth in the assay with SK-MEL-5 melanoma is 97.7% (inactive) and 97.9% (inactive); in the assay on UACC-62 melanoma, 92% (inactive) and 90% (inactive); in the assay on LOX IMVI melanoma it was 97.7% (inactive) and 101% (inactive); in the assay with SK-MEL-28 melanoma, 129% (inactive) and 94.1% (inactive).
